Laboratory results reported in PubChem BioAssay AID1851 (National Center for Advancing Translational Sciences (NCATS), 2009).
About 2,600 (16%) of roughly 16,000 compounds were called active. Inconclusive results (about 20%) are left out. These entries were drawn from the full list. A number with no mark means an inactive call. Calls follow the shape of the dose curve; as a rule, active = well fitted curve in the direction sought with a large enough effect; inconclusive = small, poorly fitted or top-dose-only effect, or effect the other way; inactive = no such curve, though single readings can be large or run the other way.

Biological target: Cytochrome P450 2D6 (Homo sapiens) (UniProt P10635)
Sequence (P10635 whole entry, looked up): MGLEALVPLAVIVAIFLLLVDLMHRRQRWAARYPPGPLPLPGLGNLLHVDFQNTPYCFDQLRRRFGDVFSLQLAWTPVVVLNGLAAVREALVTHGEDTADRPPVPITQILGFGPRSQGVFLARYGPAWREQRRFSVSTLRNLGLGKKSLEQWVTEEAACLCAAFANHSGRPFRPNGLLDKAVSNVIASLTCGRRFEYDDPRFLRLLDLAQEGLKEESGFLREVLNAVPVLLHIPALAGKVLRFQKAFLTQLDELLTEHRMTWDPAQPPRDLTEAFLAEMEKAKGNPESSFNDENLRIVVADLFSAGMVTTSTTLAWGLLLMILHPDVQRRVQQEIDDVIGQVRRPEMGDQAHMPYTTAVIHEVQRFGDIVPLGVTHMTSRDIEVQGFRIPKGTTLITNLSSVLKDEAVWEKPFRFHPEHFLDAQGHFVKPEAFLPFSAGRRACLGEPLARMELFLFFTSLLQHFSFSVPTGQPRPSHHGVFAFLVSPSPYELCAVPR
Assay: Cytochrome panel assay with activity outcomes
Conditions: recombinant CYP, pro-luciferin dealkylation, luminescence, p450-cyp2d6; series mostly up to 57.1 µM; activity, negative = inhibition: at the top concentration
Experimental: The P450 gene superfamily is involved in the metabolism and clearance of xenobiotics. This assay used various human CYP P450 isozymes to measure the dealkylation of various pro-luciferin substrates to luciferin. The luciferin is then measured by luminescence after the addition of a luciferase detection reagent. Pro-luciferin substrate concentration in the assay was equal to its KM for its CYP P450 isozyme. Inhibitors and some substrates limit the production of luciferin, and decrease measured luminescence.
NCGC Assay Protocol Summary:
1, Reagent, 2 uL, Isozyme and Pro-Luciferin
2, Library compounds, 23 nl, 40 uM to 0.24 nM dilution series
3, Controls, 23 nl, Isozyme specific inhibitor
4, Reagent, 2 uL, NADPH regeneration solution
5, Incubation time, 60 min, Isozyme specific temperature
6, Reagent, 4ul, Detection reagent
7, Incubation time, 20 min, Isozyme specific temperature
8, Detection, 1 sec, ViewLux luminescent read
The luciferase-based P450-GloTM Screening Systems were obtained from Promega (Madison, WI) for CYP 1A2 (V9770), CYP 2C9 (V9790), CYP2 C19 (V9880), CYP 2D6 (V9890), and CYP 3A4 Luciferin-PPXE (V9910) and were adapted for 1,536-well microplates and an automated protocol. The control compounds furafylline for 1A2 (F124), sulfaphenazole for CYP 2C9 (S0758), ketoconazole for CYP 2C19 (K1003), quinidine for 2D6 (Q3625), and ketoconazole for 3A4 (K1003) were purchased from Sigma Aldrich (St. Louis, MO). Recombinant P450 enzymes were obtained from baculovirus constructs expressed in insect cells (BD/Gentest).
Medium-binding white solid Kalypsys plates used. Mixtures kept on ice. 1A2: 10 nM 1A2, 100 uM Luc-ME, 100 mM KPO4; 2C9: 10 nM 2C9, 100 uM Luc-H, 25 mM KPO4; 2C19: 5 nM 2C19, 10 uM Luc-H EGE, 50 mM KPO4; 2D6: 5 nM 2D6, 30 uM Luc-ME EGE, 100 mM KPO4; 3A4: 10 nM, 25 uM Luc-PPXE. All amounts are reflected in their final concentration, working concentration is 2x.
NADPH regeneration solution: 1.3 mM NADP+, 3.3 mM glucose-6-phosphate, 3.3 mM MgCl2, 0.4 U/mL glucose-6-phosphate dehydrogenase for all isozymes, 200 mM KPO4 for 3A4. Mixture prepared at RT but kept on ice during automated run.
RT incubation in auxilliary plate hotel for 1A2, 2D6, and 3A4; 37C for 2C9 and 2C19.
Keywords: P450, CYP1A2, CYP2C19, CYP2C9, CYP2D6, CYP3A4, Luciferase, MLSMR, MLSCN, NIH Roadmap, qHTS, NCGC
% is scaled to controls: 0 for no effect and ±100 for the full control effect.

| SMILES | activity, negative = inhibition | AC50 |
| --- | --- | --- |
| Cc1n[nH]c(=S)n1/N=C/c1ccccc1OCc1ccc(Cl)cc1 | -2.31% |  |
| CCC(O)CNc1nc(-n2nc(C)cc2C)nc2sc3c(c12)CC(C)(C)OC3 (stereo unspecified) | -8.4% |  |
| O=c1[nH]c(SCc2ccccc2[N+](=O)[O-])nc2nc[nH]c12 | -3.83% [at 11.4 µM] |  |
| Cc1ccc(CS(=O)(=O)CCC(=O)NCCCN2CCCC2=O)cc1 | -2.33% |  |
| Cc1cccc(CNc2ncnc3ccc(-c4cccnc4)cc23)c1 |  | 12.6 µM (active) |
| CC(O)(CS(=O)(=O)Cc1ccccc1Cl)C(=O)Nc1cccc(C(F)(F)F)c1 (stereo unspecified) | -19.7% |  |
| Cc1ccccc1-n1nc2c(c1NC(=O)c1c(-c3ccccc3Cl)noc1C)CSC2 | 0.2% |  |
| CCn1c(SCC(=O)Nc2ccc3c(c2)OCCO3)nc2c(c1=O)SC(C)C2 (stereo unspecified) | -11.9% |  |
| COCCNC(=O)c1ccc2c(c1)ncn2-c1ccc(F)c(F)c1 | 3.19% |  |
| CC(C)CN1CCCC2(CCN(C(=O)c3cc(C(F)(F)F)cc(C(F)(F)F)c3)CC2)C1 |  | 10 µM (active) |
| Cc1ccc(NCCC(=O)c2ccc(Cl)c(Cl)c2)cc1 | -27.8% |  |
| CC(=O)OC1CCC(OC(C)=O)c2c1n([O-])c(C)c(C)[n+]2=O (stereo unspecified) | 3.23% |  |
| CNc1ncnc2c1ncn2[C@H]1C[C@H](OP(=O)(O)O)[C@H](COP(=O)(O)O)O1 |  | 5.01 µM (active) |
| Fc1ccc(-c2[nH]ncc2-c2nnnn2-c2ccccc2)c(F)c1 | 15.9% |  |
| C=CCN=C1CC(C)(C)CC(=O)/C1=C(\O)c1ccccc1 | 18.3% |  |
| CCCC(=O)Nc1c(C)n[nH]c1C | 0.796% |  |
| CCC(NC(=O)c1ccccc1NC(=O)c1ccco1)C(=O)NC1CCCCC1 (stereo unspecified) | 2.82% |  |
| CS(=O)(=O)N1CCC2(CC1)CN(c1ncccn1)C2 | 9.25% |  |
| COc1ccc(C2C(C(=O)N3CCN(C)CC3)c3ccccc3C(=O)N2C2CCCCC2)cc1 (stereo unspecified) | -5.85% |  |
| CC(=O)C1=C(O)C=C(c2ccco2)CC1c1ccco1 (stereo unspecified) | -12.8% |  |
| CCN(CC(=O)Nc1ccc2c(c1)OCCO2)C(=O)c1cccc(S(=O)(=O)N2CCOCC2)c1 | -15.4% |  |
| COC(=O)N1CCC2(CC1)CN(C(=O)Nc1cccc(C#N)c1)C2 | 0.446% |  |
| O=C(Oc1c(Br)cc(C(=S)N2CCOCC2)cc1Br)c1ccc(Cl)cc1 | -11.2% |  |
| CCOC(=O)Cn1nnc2c(sc3nc4c(c(-c5ccc(Cl)cc5)c32)CCC4)c1=O | -12.5% |  |
| CCn1c(SCC(=O)N/N=C/C=C\c2ccccc2[N+](=O)[O-])nnc1-c1ccccc1 | -25.4% |  |
| CC(C)c1cccc2nc3c(c([Si](C)(C)C(C)(C)C)c12)Cn1c-3cccc1=O | -12.2% |  |

| SMILES | activity, negative = inhibition | AC50 |
| --- | --- | --- |
| COc1ccc(CNc2ccnc(-c3ccc4c(c3)OCO4)n2)c(OC)c1 |  | 10 µM (active) |
| COc1ccc(CCNC(=O)c2ccc3c(=O)n(Cc4ccco4)c(=S)[nH]c3c2)cc1OC | -1.94% |  |
| COc1ccc(C(=O)N2CCC3(CC2)CN(C(=O)Nc2cccc(C#N)c2)C3)cc1 | 2.7% |  |
| COc1ccc(NC(=O)CSc2nc(-c3ccc(C)cc3)cc(C(F)(F)F)c2C#N)cc1 | 15.8% |  |
| c1ccc(-n2ncc3c(NCCCN4CCOCC4)ncnc32)cc1 | -10.2% |  |
| O=c1c(-c2ccccc2)nc2cnc(N3CCNCC3)nc2n1-c1ccccc1 | -14.5% |  |
| O=C1C2C3C=CC(C3)C2C(=O)N1c1ncn[nH]1 (stereo unspecified) | -1.56% |  |
| COC(=O)[C@H](Cc1ccccc1)NC(=O)N1CCN(Cc2ccccc2)CC1 |  | 11.2 µM (active) |
| O=S(Cc1ccccc1)CC(O)(c1ccccc1)c1ccccc1 (stereo unspecified) |  | 2.24 µM (active) |
| Cc1ccc(Nc2nc(Cl)nc(N(C)C#N)n2)cc1 | 1.15% |  |
| Cc1ccc(C(=O)N/N=C/c2sc(=O)n(Cc3cccc(C(=O)O)c3)c2Cl)cc1 | 12.6% |  |
| CC(C)NC(=O)N1CCCC2(CCN(S(=O)(=O)c3ccccc3)CC2)C1 |  | 0.316 µM (active) |
| Cc1ccc(C)c(NC(=O)c2ncn[nH]2)c1 | 8.78% |  |
| COc1ccccc1C(=O)Nc1cc2c(ccc3ccccc32)oc1=O | -3.7% |  |
| COc1cccc(/C=N/n2c(=S)n(C)c3cc(C)c(C)cc32)c1OC | 6.36% |  |
| O=C(O)CCC/C=C\C[C@@H]1CO[C@H](C(F)(F)F)O[C@@H]1c1ccccc1O | -5.14% |  |
| CC(C)Sc1cc(N2CCCC2)nc(-c2ccc(F)cc2)n1 | -3.37% |  |
| CC(=O)C1C(c2ccccc2OC(F)F)NC(=O)NC1(O)C(F)(F)F (stereo unspecified) | -3.96% |  |
| COc1ccc(-c2nc(C(=O)N3CCN(C)CC3)sc2-c2ccc(OC)cc2)cc1 | -10.4% |  |
| COc1ccccc1N1CCN(CCCCN2C(=O)CCC2=O)CC1 | -13.2% |  |
| COc1c(Cl)cc(Cl)cc1CNCCNCCO |  | 15.8 µM (active) |
| O=C(c1cnccn1)N1CCC[C@@]2(CCN(Cc3cc(C(F)(F)F)cc(C(F)(F)F)c3)C2)C1 |  | 3.16 µM (active) |
| C[C@@H](CCCCC(=O)Nc1ccc(C(F)(F)F)cc1)NCCc1cnc[nH]1 |  | 5.01 µM (active) |
| CC(C)(Oc1ccc(CCNC(=O)c2ccc(Cl)cc2)cc1)C(=O)O | 4.92% [at 25.6 µM] |  |
| Cc1cccc(C(=O)NNC(=O)C(=O)NC(C)(C)C)c1 | 8.26% |  |
